Test [1] in a line: IUF_NPC1_cytotoxicity_72hr: Cytotoxicity Assessment at 72 hours in the Leibniz Research Institute for Environmental Medicine (IUF) Neural Progenitor Cell Proliferation Assay (NPC1) (AID 2284332).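 Also: rising LDH signal means more cytotoxicity.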 In outline: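 Single human fetal cortex neural progenitor spheres (GW 16-19, 0.25-0.35 mm) in EGF/FGF proliferation medium were exposed to compound for 72 h at 37C without renewal. Medium LDH release was read as resorufin fluorescence and fitted as gain-of-signal.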

A short description of test [2]: CCTE_Mundy_HCI_iCellGluta_NOG_NeuronCount: CCTE's Neurite Outgrowth Assay in iCellGluta cells for Neuron Count, Mundy Lab (AID 2284340).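 Also: cells fixed about 48 h after compound addition.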 In outline:
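Neuron count read by automated high-content imaging of Hoechst 33342 and betaIII-tubulin/Alexa Fluor-488 labelling in human iPSC glutamatergic neurons. Activity fitted relative to DMSO.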

Test [3] can be described thus: CCTE_Mundy_HCI_iCellGluta_NOG_NeuriteCount: CCTE's Neurite Outgrowth Assay in iCellGluta cells for Neurite Count, Mundy Lab (AID 2284342).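 Also: chemical exposure about 48 hours starting 2 hours after plating.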
The test system of the next test is SERPINA7 (gene 6906). The test can be described thus: CCTE_GLTED_hTBG: CCTE's human Thyroxine-binding Globulin (TBG) Inhibition Assay, Great Lakes Toxicology and Ecology Division (GLTED) Lab (AID 2284343).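 Also: active chemicals lower fluorescence versus DMSO baseline by displacing probe.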 In outline: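 Cell-free binding assay in which human TBG is incubated with test chemical for 2 hours and displacement of the fluorescent probe ANSA is read at 380 nm excitation/475 nm emission. Activity is fitted against DMSO as the negative control.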

A short description of test [4]: TAMU_PeakParms_SingleDonor1434_Asystole: Texas A&M University (TAMU) 1.5-hr Human Induced Pluripotent Stem Cell (iPSC)-derived Cardiomyocytes Calcium (Ca+2) Flux Assay for Cardiotoxicity: Asystole (quiescence of beating) (AID 2284328). In outline: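 Average Ca2+-flux peak frequency (beats/s) was recorded in single-donor iPSC-derived cardiomyocytes after 90 min exposure (0.2–100 uM final, 0.5% DMSO). Asystole POD set as EC95 against DMSO, no preprocessing.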

Test [5] is described as follows: CCTE_Deisenroth_DEVTOX-GLR_legacy_CellCount: (Legacy) Viability Assessment in CCTE's DevTox GLR-Endo Assay, Deisenroth Lab (AID 2284331; active = hit-call score of the fitted dose curve at least 0.9, where 1 is the maximum; inactive = score below 0.9). Particulars: actives raise or lower the signal. In outline: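 Nuclei count by fluorescence high-content imaging (5 fields/well) after 48 h differentiation of RUES2-GLR cells. Two exposures, 24 h apart; 1 nM - 200 uM series; n=4. Bidirectional fit vs DMSO.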

The test system of test [6] is SRY-box transcription factor 17 (SOX17) Protein Expression, Deisenroth Lab, SOX17 (gene 64321). The test can be described thus: CCTE_Deisenroth_DEVTOX-GLR_legacy_Sox17: (Legacy) CCTE's DevTox GLR-Endo Assay Evaluation of SRY-box transcription factor 17 (SOX17) Protein Expression, Deisenroth Lab (AID 2284341; active = hit-call score of the fitted dose curve at least 0.9, where 1 is the maximum; inactive = score below 0.9). As to conditions: actives raise or lower the signal. As to the method:
CCTE_Deisenroth_DEVTOX-GLR_legacy assay is a cell-based, multiplex-readout assay that uses RUES2-GLR, a human pluripotent cell line, with measurements taken at 48 hours after chemical dosing in a 384-well microplateCCTE_Deisenroth_DEVTOX-GLR_legacy_Sox17 is one of 4 assay components calculated from the CCTE_Deisenroth_DEVTOX-GLR_legacy assay and it measures an increase in the percentage of cells in an endoderm state. It is designed to make measurements of inducible reporter a form of fluorescent protein induction as detected with optical fluorescence microscopy. Percentage Sox17+ cells are determined by calculating the number of Sox17+ cells divided by cell count. A cell is Sox17+ if the cell Sox17 mean intensity is 5x BMAD above the pluripotent control median cell Sox17 mean. The assay endpoints were analyzed with bidirectional fitting relative to 0.2% DMSO control in the CCTE_Deisenroth_DEVTOX-GLR_Endo assay.Data from the assay component CCTE_Deisenroth_DEVTOX-GLR_legacy_Sox17 was analyzed into 1 assay endpoint. This assay endpoint, CCTE_Deisenroth_DEVTOX-GLR_legacy_Sox17, was analyzed with bidirectional fitting relative to DMSO as the negative control and baseline activity. […] Furthermore, this assay endpoint can be referred to as a primary readout, because this assay has produced multiple assay endpoints where this one serves as a measure of endoderm differentiation. […]

The test system of test [7] is SRY-box transcription factor 2 (SOX2) Protein Expression, Deisenroth Lab, SOX2 (gene 6657). The test can be described thus: CCTE_Deisenroth_DEVTOX-GLR_legacy_Sox2: (Legacy) CCTE's DevTox GLR-Endo Assay Evaluation of SRY-box transcription factor 2 (SOX2) Protein Expression, Deisenroth Lab (AID 2284346; active = hit-call score of the fitted dose curve at least 0.9, where 1 is the maximum; inactive = score below 0.9). In outline:
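hPSC RUES2-GLR, 384-well; 24 h seed → 48 h endoderm differentiation, 2 doses q24h, 1 nM–200 uM. Fix, nuclear dye, 5 fields/well. Sox2+ cells/cell count; cell positive if >5x BMAD over endoderm ctrl; gain direction vs DMSO.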

Records with an inconclusive call do not appear. Calls of active or inactive are those of the source. The calls were made as follows, unless noted: active = hit-call score of the fitted dose curve at least 0.9, where 1 is the maximum; inconclusive = response in the unintended direction; inactive = score below 0.9.

For the compound `O=S(=O)(O)C(F)(F)C(F)(F)C(F)(F)C(F)(F)C(F)(F)C(F)(F)F`, the outcome in test [1], in test [2] and in test [3] was inactive. For `O=NN(c1ccccc1)c1ccccc1`, in the test on SERPINA7 (gene 6906), the AC50 (as a rule, the concentration at which the activity in the assay is half-maximal) is 13.9 µM (active). In the case of `C=CC(N)=O`, the result in test [4], in test [5], in test [1], in test [6] and in test [7] was inactive.

`CCCCCCCCCc1ccc(O)cc1`: the AC50 in the test with SERPINA7 (gene 6906) was 5.76 µM (active). For `NS(=O)(=O)C(F)(F)C(F)(F)C(F)(F)C(F)(F)C(F)(F)C(F)(F)C(F)(F)C(F)(F)F`, the outcome in test [2] and in test [3] was inactive. On to `CC(c1ccc(O)cc1)(c1ccc(O)cc1)c1ccc(O)cc1`, for which the AC50 in the test with SERPINA7 (gene 6906) is 11.5 µM (active). For `CO/C=C(/C(=O)OC)c1ccccc1COc1cccc(C(F)(F)F)n1`, the result in test [1] was inactive. In addition, the figures for the AC50 in test [2] and in test [3] were 35.8 µM (active) and 20 µM (active), respectively. As to `CCC(C)(c1ccc(O)cc1)c1ccc(O)cc1`, the AC50 with SERPINA7 (gene 6906) is 13.7 µM (active).

In the case of `CCC(C)c1cc([N+](=O)[O-])cc([N+](=O)[O-])c1O` (stereo not drawn), the AC50 in the test on SERPINA7 (gene 6906) was 19.3 µM (active).

Turning to `O=C(O)C(F)(F)C(F)(F)C(F)(F)C(F)(F)C(F)(F)C(F)(F)C(F)(F)C(F)(F)F`, the AC50 with SERPINA7 (gene 6906) is 86.5 µM (active).

As for `ClC1=C(Cl)[C@]2(Cl)[C@@H]3[C@@H]4C[C@@H]([C@H]5O[C@@H]45)[C@@H]3[C@@]1(Cl)C2(Cl)Cl`, the outcome in test [4] was inactive. Moreover, the AC50 in the test with SERPINA7 (gene 6906) was 1.56 µM (active).

Turning to `Sc1ccccc1`, in the test on SERPINA7 (gene 6906), the AC50 is 14.1 µM (active). On the same count and under the same terms, the same measure for `CC(C)(c1ccccc1)c1ccc(O)cc1`: 3.54 µM (active). Take `CCOP(=S)(OCC)SCSC(C)(C)C`: the compound was called inactive in test [1], in test [2] and in test [3].

As for `O=C(O)C(F)(F)C(F)(F)C(F)(F)C(F)(F)C(F)(F)C(F)(F)C(F)(F)C(F)(F)C(F)(F)F`, the compound was classed as inactive in test [2] and in test [3].
